This is an account of results in PubChem BioAssay (EPA / NIEHS).

Each structure is given as a SMILES string. Where “and” joins values, the source holds several entries; their conditions need not be identical. Identical values can stand only once. Results filed as inconclusive are left out. The source holds several records for some structures; these can differ, active in one and inactive in another. Calls of active or inactive are those of the source. Rule for the calls: active = hit-call score of the fitted dose curve at least 0.9, where 1 is the maximum; inconclusive = response in the unintended direction; inactive = score below 0.9.

Experiment [1] concerns the target Cellular tumor antigen p53 (Homo sapiens) (UniProt P04637). Briefly: TOX21_p53_BLA_p2_ratio: Tox21 HCT-116 p53 Agonism Beta-lactamase Assay, Ratio, Phase 2 (AID 2283592). Put shortly:
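HCT-116 cells with p53-responsive beta-lactamase reporter, 4000 cells/well, preincubated 5 h, then compound in DMSO (217-fold dilution) for 16 h at 37C. CCF4-AM substrate 2 h at room temperature; 460/530 nm emission ratio fitted upward versus DMSO.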

Experiment [2] can be described thus: TOX21_p53_BLA_p3_viability: Viability Assessment in the Tox21 HCT-116 p53 Agonism Beta-lactamase Assay, Phase 3 (AID 2283593).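 Note: cells exposed to compound for 16 h before reading.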 Put shortly: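 Cellular ATP was quantified by CellTiter-Glo luminescence, read after 30 min at room temperature. Beforehand, HCT116 cells (4000/well) received compound 5 h post-seeding, 217-fold diluted from DMSO, then incubated 16 h at 37C.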

Experiment [3] can be described thus: TOX21_p53_BLA_p5_viability: Viability Assessment in the Tox21 HCT-116 p53 Agonism Beta-lactamase Assay, Phase 5 (AID 2283600). Put shortly:
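HCT-116 p53 beta-lactamase reporter cells, 4000/well, were exposed to compound (pin transfer, 217-fold dilution) for 16 hours at 37C. Cellular ATP was read by CellTiter-Glo luminescence after 30 min at room temperature.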

In experiment [4] the target is Cellular tumor antigen p53 (Homo sapiens) (UniProt P04637). As to the kind of experiment: TOX21_p53_BLA_p4_ratio: Tox21 HCT-116 p53 Agonism Beta-lactamase Assay, Ratio, Phase 4 (AID 2283601). Put shortly:
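Signal is the blue/green (460nm/530nm) ratio of cleaved versus uncleaved CCF4-AM substrate, read after 2 h substrate loading. Cells were HCT116 carrying the p53-responsive beta-lactamase reporter, dosed 16 h at 37C, 5% CO2; CellTiter-Glo measured in parallel.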

Experiment [5] can be described thus: TOX21_p53_BLA_p2_viability: Viability Assessment in the Tox21 HCT-116 p53 Agonism Beta-lactamase Assay, Phase 2 (AID 2283591).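 Note: compound exposure lasted 16 h at 37 °C; actives lower the ATP signal meaning cytotoxicity.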 Put shortly:
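Cytotoxicity readout: CellTiter-Glo ATP luminescence, 30 min at room temperature, after the beta-lactamase read. Cells were HCT116 exposed 16 h at 37C to compounds pin-transferred at 217-fold dilution from DMSO stocks.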

For experiment [6], the target named is Cellular tumor antigen p53 (Homo sapiens) (UniProt P04637). Briefly: TOX21_p53_BLA_p5_ratio: Tox21 HCT-116 p53 Agonism Beta-lactamase Assay, Ratio, Phase 5 (AID 2283599). Put shortly:
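Beta-lactamase reporter ratio (blue 460 nm over green 530 nm, 405 nm excitation) after 2 h CCF4-AM loading, in HCT-116 cells exposed 16 h at 37 C to compounds pinned at 217-fold dilution. Increases relative to DMSO baseline scored.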

Experiment [7] shares this target. Briefly: TOX21_p53_BLA_p3_ratio: Tox21 HCT-116 p53 Agonism Beta-lactamase Assay, Ratio, Phase 3 (AID 2283596). Put shortly: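 HCT116 p53-bla cells (4000/well) given compound in DMSO (217-fold dilution) after 5 h, incubated 16 h at 37C. CCF4-AM substrate 2 h at room temperature; 460/530 nm emission ratio, gain fitted against DMSO.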
Experiment [8] in a line: TOX21_p53_BLA_p4_viability: Viability Assessment in the Tox21 HCT-116 p53 Agonism Beta-lactamase Assay, Phase 4 (AID 2283597).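 Note: hits lower the luminescence signal meaning cytotoxicity.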 Put shortly: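 HCT-116 p53-bla cells, 4000/well, dosed after 5 h attachment and incubated 16 h at 37 °C, 5% CO2. Viability from CellTiter-Glo ATP luminescence after 30 min at room temperature, taken after the beta-lactamase read; loss of signal indicates cytotoxicity.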

Sequence of Cellular tumor antigen p53 (Homo sapiens) (P04637 whole entry, looked up): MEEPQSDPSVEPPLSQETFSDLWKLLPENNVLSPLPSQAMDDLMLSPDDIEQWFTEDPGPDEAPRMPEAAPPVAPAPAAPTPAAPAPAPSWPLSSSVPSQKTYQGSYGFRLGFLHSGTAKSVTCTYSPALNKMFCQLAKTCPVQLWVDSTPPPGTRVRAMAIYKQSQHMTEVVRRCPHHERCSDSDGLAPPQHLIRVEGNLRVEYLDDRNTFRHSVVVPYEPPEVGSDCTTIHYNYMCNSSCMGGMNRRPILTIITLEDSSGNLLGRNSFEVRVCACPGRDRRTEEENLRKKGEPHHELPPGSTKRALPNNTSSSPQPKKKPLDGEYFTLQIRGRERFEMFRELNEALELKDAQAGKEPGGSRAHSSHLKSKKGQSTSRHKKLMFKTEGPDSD

For the compound `FC(F)(F)COCC(F)(F)F`, the result in experiment [1], in experiment [2], in experiment [3] and in experiment [4] was inactive.

As for `O=C1OC[C@H](Cc2cccc(O)c2)[C@H]1Cc1cccc(O)c1`, the call in experiment [5], in experiment [6], in experiment [3] and in experiment [4] was inactive.

On to `Cc1ccc(S(=O)(=O)Oc2ccc(N=Nc3ccc(-c4ccc(N=Nc5c(O)ccc6cc(S(=O)(=O)O)cc(S(=O)(=O)O)c56)c(C)c4)cc3C)cc2)cc1`, for which the result in experiment [1], in experiment [2], in experiment [7], in experiment [8], in experiment [6] and in experiment [3] was inactive. Besides, in experiment [4], the outcome was inactive.

For `CC(C)CCCCCCc1ccc(OCCOCCO)cc1`, the compound was called inactive in experiment [2], in experiment [7], in experiment [8], in experiment [6], in experiment [3] and in experiment [4].

For `CCOc1ccccc1O`, the outcome in experiment [5], in experiment [1], in experiment [6], in experiment [3] and in experiment [4] was inactive.

In the case of `COC(C)(C)CCO`, the call in experiment [5], in experiment [1], in experiment [6], in experiment [3] and in experiment [4] was inactive.

Take `C1CCCCC1`: the compound was called inactive in experiment [5], in experiment [8], in experiment [6], in experiment [3] and in experiment [4].

`CCCCCCCCN1CCCC1=O`: the outcome in experiment [6], in experiment [3] and in experiment [4] was inactive.

Take `O=C1CCCC=CCCCCCCCCCC1`: the result in experiment [1], in experiment [7] and in experiment [8] was inactive.

With `CCCSc1ccc2nc(NC(=O)OC)[nH]c2c1`, the call in experiment [5] and in experiment [8] was inactive. The AC50 in experiment [1] is 336 nM (active) and 247 nM (active); in experiment [4], 339 nM (active) and 175 nM (active).

Turning to `CCC(=O)O[C@@H]1C[C@H]2CC[C@]1(C)C2(C)C`, the outcome in experiment [7], in experiment [6] and in experiment [4] was inactive.

On to `Nc1ccn([C@H]2CS[C@@H](CO)O2)c(=O)n1`, for which the outcome in experiment [1], in experiment [6] and in experiment [4] was inactive.

In the case of `CCCCCC(C)=O`, the outcome in experiment [1], in experiment [8], in experiment [6] and in experiment [4] was inactive.

As to `CCCC(C)C(O)CC` (stereo unspecified), the outcome in experiment [1], in experiment [2], in experiment [7], in experiment [8] and in experiment [4] was inactive.

For the compound `CCCCCCCCCCCCCCCC(=O)OC/C=C(C)/C=C/C=C(C)/C=C/C1=C(C)CCCC1(C)C`, the compound was called inactive in experiment [5], in experiment [2], in experiment [3] and in experiment [4].

`CCCCCCCCCCCCN1CCCCCC1=O`: the outcome in experiment [1], in experiment [2], in experiment [7], in experiment [6] and in experiment [4] was inactive.

Consider `C[Si](C)(C)O[Si](C)(C)C`, for which the outcome in experiment [1], in experiment [2], in experiment [7], in experiment [8], in experiment [6] and in experiment [3] was inactive. Moreover, the result in experiment [4] was inactive.

For the compound `c1ccc2cc(Nc3ccc(Nc4ccc5ccccc5c4)cc3)ccc2c1`, the result in experiment [1], in experiment [2], in experiment [7], in experiment [8], in experiment [6] and in experiment [4] was inactive. The AC50 in experiment [7] was 73.5 µM (active).

For the compound `N#Cc1ccc(CC(=O)c2cccc(C(F)(F)F)c2)cc1`, the result in experiment [7], in experiment [3] and in experiment [4] was inactive.

Take `CN(C)CCOC(C)(c1ccccc1)c1ccccn1` (stereo unspecified): the result in experiment [1], in experiment [7], in experiment [8], in experiment [6], in experiment [3] and in experiment [4] was inactive.

Turning to `CCc1ncc(C)[nH]1`, the compound was classed as inactive in experiment [5], in experiment [7], in experiment [8], in experiment [6] and in experiment [4].

`CC(C)CCCCCCCCCCCCCCC(=O)O`: the result in experiment [1], in experiment [2], in experiment [7], in experiment [6] and in experiment [4] was inactive.

In the case of `COc1ccc(N)c([N+](=O)[O-])c1`, the outcome in experiment [2], in experiment [6], in experiment [3] and in experiment [4] was inactive.

Regarding `C=C(C)C(=O)OCCOC1CC2CC1C1C=CCC21` (stereo unspecified), the outcome in experiment [1], in experiment [2], in experiment [7], in experiment [8] and in experiment [6] was inactive.

Regarding `C[C@@H]1CCN(C(=O)[C@H](CCCN=C(N)N)NS(=O)(=O)c2cccc3c2NC[C@H](C)C3)[C@@H](C(=O)O)C1`, the outcome in experiment [1], in experiment [6] and in experiment [4] was inactive.

As for `CC/C=C\CCOC(=O)CC`, the outcome in experiment [2], in experiment [7] and in experiment [4] was inactive.

`CC(C)c1ccccc1O`: the outcome in experiment [1], in experiment [2], in experiment [7], in experiment [8] and in experiment [3] was inactive.

For `Cc1c(Cl)cccc1[N+](=O)[O-]`, the outcome in experiment [1], in experiment [2], in experiment [7], in experiment [6] and in experiment [3] was inactive.

Consider `COC(CC(C)CCCC(C)(C)O)OC` (stereo unspecified), for which the result in experiment [5], in experiment [8], in experiment [6] and in experiment [4] was inactive.

On to `C[C@H]1C[C@@H](O)CC(C)(C)C1`, for which the result in experiment [1], in experiment [7], in experiment [6] and in experiment [4] was inactive.

On to `COc1ccccc1N=Nc1c(S(=O)(=O)O)cc2cc(S(=O)(=O)O)cc(NC(C)=O)c2c1O`, for which the result in experiment [1], in experiment [7], in experiment [8], in experiment [6] and in experiment [4] was inactive.

`CCOC(=O)C(C#N)=C(c1ccccc1)c1ccccc1`: the compound was classed as inactive in experiment [5], in experiment [1], in experiment [8], in experiment [6], in experiment [3] and in experiment [4].

As for `Cc1ccc(C)o1`, the compound was called inactive in experiment [5], in experiment [6] and in experiment [4].

`CC1=NN(c2ccc(S(=O)(=O)O)cc2)C(=O)C1`: the outcome in experiment [1], in experiment [7] and in experiment [6] was inactive.

As for `CC(C)C[C@H](NC(=O)OCC1c2ccccc2-c2ccccc21)C(=O)O`, the result in experiment [1], in experiment [8] and in experiment [6] was inactive.

The AC50 is the concentration at which the activity in the assay is half-maximal.
